# Screening data from PubChem.
# An excerpt weighted towards active compounds, which were near 3.4% of everything screened.
# eIF4E 4G PPI: eIF4E–eIF4G protein interaction inhibitors, primary screen, biochemical, uHTS, TR-FRET, eIF4GI fragment; inhibition, % at 21.7 µM; TR-FRET eIF4E-eIF4GI(517-606) binding, 2 h; 220,000 compounds, 0.37% hits; AID 782, 2007; Eukaryotic translation initiation factor 4E (Mus musculus) + Eukaryotic translation …;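 note: 0% = full FRET control wells and 100% = background wells lacking eIF4GI fragment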
# Mcl1-Noxa inh: Mcl-1/Noxa binding inhibitors, primary screen, biochemical, TR-FRET, 1536-well; inhibition, % at 21.7 µM; Induced myeloid leukemia cell differentiation protein Mcl-1 (Homo sapiens), Q07820; 220,000 compounds, 1.5% hits; TR-FRET Mcl-1/Noxa peptide binding, 2 h;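 active = compounds that cut the protein-peptide binding signal by more than 50% relative to plate controls in a single-dose test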;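 note: His-tagged Mcl-1 with rhodamine Noxa BH3 peptide and terbium anti-His antibody; 0% = Mcl-1 plus Noxa peptide wells and 100% = peptide-only wells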
# Mcl-1 Bim block: inhibitors of Bim peptide binding to Mcl-1, primary screen, biochemical, bead-based flow cytometry, multiplex; AID 1009, 2008; Induced myeloid leukemia cell differentiation protein Mcl-1 (Homo sapiens), Q07820; inhibition, % at 10 µM; Bim peptide-Mcl-1 binding; 190,000 compounds, 0.1% hits; in the data active = inhibition above about 40%;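 note: 0% = no compound tracer wells and 100% = peptide blocker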
# Mcl1 Bid PPI: Mcl-1/Bid binding inhibitors, primary screen, biochemical, TR-FRET, 1536-well. 220,000 compounds, 0.97% hits. AID 1021, 2008. Induced myeloid leukemia cell differentiation protein Mcl-1 (Homo sapiens), Q07820. inhibition, % at 21.7 µM. TR-FRET Mcl-1/Bid-Dy647 peptide binding;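 active = compounds that cut the binding signal by more than half at the single screening dose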;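 note: His-tagged Mcl-1 with europium anti-His antibody binding Bid BH3 peptide; 0% = Mcl-1 plus peptide wells and 100% = peptide-only wells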
# 14-3-3 Bad PPI: inhibitors of 14-3-3 zeta/Bad binding, primary screen, biochemical, TR-FRET, bovine 14-3-3 zeta; 220,000 compounds, 0.71% hits; AID 781, 2007; inhibition, % at 21.7 µM; TR-FRET 14-3-3zeta/Dy647-pBad peptide displacement, 1 h; 14-3-3 protein zeta/delta (Bos taurus), P63103;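 active = inhibition above about 70%, limit read from the data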;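 note: 0% = full 14-3-3 plus peptide FRET controls and 100% = background without 14-3-3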
# Target sequence (P63103 whole entry, looked up): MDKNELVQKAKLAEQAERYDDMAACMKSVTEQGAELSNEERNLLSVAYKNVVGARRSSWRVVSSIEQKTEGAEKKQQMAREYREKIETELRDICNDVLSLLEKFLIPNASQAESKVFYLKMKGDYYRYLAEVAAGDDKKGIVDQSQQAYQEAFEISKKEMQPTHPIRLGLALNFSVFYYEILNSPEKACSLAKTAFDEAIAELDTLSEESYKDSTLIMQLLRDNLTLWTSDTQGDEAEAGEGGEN
# p47phox inh: p47phox/p22phox peptide binding inhibitors, primary screen, biochemical, uHTS, NADPH oxidase regulatory subunit; Neutrophil cytosol factor 1 (Homo sapiens), P14598; fluorescence polarization, 2 h; inhibition, % at 24.7 µM; 220,000 compounds, 0.53% hits;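 note: 0% = p47phox with labelled peptide and 100% = labelled peptide alone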
# The depositor's hits bear a star; x = not tested or not shown; [ ] = dose if it differs, or a comment.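 Rule for the calls, unless noted: active = inhibition above about 30% (limit read from the data); inactive = the rest.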
SMILES,eIF4E 4G PPI,Mcl1-Noxa inh,Mcl-1 Bim block,Mcl1 Bid PPI,14-3-3 Bad PPI,p47phox inh
CCCc1cc(=O)n2c([nH]c3ccccc32)c1C#N,12,28,2,-122,3,48*
O=C(CNc1ccc2ccccc2c1)N/N=C/C=C/c1cccc([N+](=O)[O-])c1,21,77*,-2,13,26,-8
CC(C)(C)C(=O)Nc1ccccc1C(=O)OCC(=O)c1ccc2c(c1)OCCO2,-4,-4,2,-14,-4,-8
Cc1nc2c3c(sc2c(=O)[nH]1)NC(=O)CC3c1ccccc1Cl (stereo not given),1,26,x,-13,0,-12
O=C(N/N=C/c1cccc([N+](=O)[O-])c1)c1ccc(Br)cc1,6,32,-3,4,69,-8
O=C(Cn1cnc2scc(-c3ccccc3)c2c1=O)NCc1ccco1,12,51*,-3,-59,10,-23
O=C(CCC(=O)c1cccs1)Nc1ccc(N2CCCCC2)cc1,5,57*,-1,-51,5,-1
O=C(CSc1nc2ccc(Nc3nc(N4CCCC4)nc(N4CCCC4)n3)cc2s1)NCc1ccco1,92*,-9,x,-31,-1,-21
Cn1c(CCC(=O)OCC(=O)NCc2ccc3c(c2)OCO3)nc(=O)c2ccccc21,-3,7,x,-4,0,3
C=C1CCC(C)C(C)(CCC2=CCOC2=O)C/C=C\C=C/1C(=O)O (stereo not given),-18,-18,x,1,2,-13
COc1cccc(CC2(CO)CCCN(Cc3ccc4c(c3)OCCO4)C2)c1 (stereo not given),1,-15,1,-21,1,-2
O=c1c(-c2ccccc2)coc2c(CN3CCCC3)c(O)ccc12,76*,3,-2,-9,-14,-12
CCN1/C(=C/c2ccc3cc(C)ccc3[n+]2C)Sc2ccc3sccc3c21,3,60*,38,-28,0,-243
CCOC(=O)N1CCC(NC(=O)C2CCN(S(=O)(=O)c3c(C)noc3C)CC2)CC1,11,-7,-1,55*,4,3
CC(C)(C)NC(=O)NC(=O)CN1CCN(c2cccc(Cl)c2)CC1,85*,-10,x,-58,-3,-22
COc1ccccc1CNc1nc(-c2cc(C)n(C)c2C)cs1,47*,90*,10,65*,96*,46*
O=C(O)C1CCCCC1C(=O)NCCc1ccncc1 (stereo not given),-1,28,-2,-25,72*,-12
Cn1c(-c2cnn(-c3ccccc3)c2-n2cccc2)n[nH]c1=S,1,22,-6,-12,-5,5
N#Cc1ccc(CO/N=C/c2ccccc2)cc1,2,-4,0,89*,-4,-3
COc1ccccc1S(=O)(=O)Nc1ccc2cn[nH]c2c1,22,-3,-4,-13,6,-8
CC1(C)Cc2ccccc2C(=NCCCC(=O)O)N1,3,4,0,-12,11,-7
O=C(O)c1ccc(OCc2cn3ccccc3n2)cc1,-6,10,x,-28,1,1
COc1cnc(-c2ccccc2)nc1Oc1ccc(Cl)cc1C,1,2,-1,3,-10,-9
CCOC(=O)N1CCN(Cc2c(F)cccc2F)CC1,2,28,-3,52*,14,-12
C/C(=N\NC(=O)c1cccc(N/N=C(\C)c2ccco2)c1)c1ccco1,14,84*,3,-41,-5,-19
Clc1ccc(-c2ccc(CNCC3CCCO3)o2)cc1 (stereo not given),-3,-22,x,-61,2,-6
O=C(NNC(=S)NC(=O)c1sc2ccccc2c1Cl)c1ccc(Cl)cc1,7,53*,-4,40,-6,1
